From PubChem BioAssay (NCI) come the findings set out here.

The nature of assay [1]: NCI Yeast Anticancer Drug Screen. Data for the rad50 strain (AID 155).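 Further: 0% = growth of vehicle-only cultures of the same strain.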 The note with it: S. cerevisiae rad50 strain growth inhibition; at 50.0 µM; hits give high values. In outline:
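DNA repair mutant yeast, compound exposure, growth read-out; inhibition is taken relative to vehicle.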

Assay [2] can be described thus: NCI Yeast Anticancer Drug Screen. Data for the mec2-1 strain (AID 157). Conditions: S. cerevisiae mec2-1 strain, at 50.0 µM, hits give high values. In outline:
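Test agents were screened against the mec2-1 yeast strain, with defined DNA repair or cell cycle alteration. Growth was scored as inhibition against vehicle-only controls.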

The nature of assay [3]: NCI Yeast Anticancer Drug Screen. Data for the sgs1 mgt1 strain (AID 161).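 Further: 0% = growth of cultures given vehicle only.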 Conditions: S. cerevisiae sgs1 mgt1 strain, at 50.0 µM, hits give high values. In outline:
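Read-out: growth inhibition vs vehicle controls. Cells: mutant yeast strain deficient in DNA damage repair.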

Assay [4] in a line: NCI Yeast Anticancer Drug Screen. Data for the cln2 rad14 strain (AID 165).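 Further: 0% = growth equal to vehicle treated cultures.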 Conditions: S. cerevisiae cln2 rad14 strain, at 50.0 µM, hits give high values. In outline:
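Growth of compound-exposed yeast (cln2 rad14 genotype) measured and expressed as inhibition relative to vehicle.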

Assay [5] is described as follows: NCI Yeast Anticancer Drug Screen. Data for the bub3 strain (AID 167). Conditions: S. cerevisiae bub3 mutant strain, at 50.0 µM, hits give high values. In outline: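 In this screen, a yeast mutant lacking normal mitotic checkpoint function is challenged with compound. Relative growth versus vehicle gives the inhibition value.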
A short description of assay [6]: NCI Yeast Anticancer Drug Screen. Data for the mlh1 rad18 strain (AID 175). Conditions: S. cerevisiae mlh1 rad18 strain growth inhibition; at 50.0 µM; hits give high values. Put shortly:
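In this whole-cell yeast screen, a strain with altered DNA damage repair is challenged with compound, and its growth is measured against matched vehicle-treated controls.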

SMILES strings stand for the structures. “And” between values parts separate entries of the source, which are not always exact repeats. Equal values may be shown once. About 79,000 compounds went through this panel and 15% of them were active in at least one assay; those are over-represented in the sample as a whole. Unmarked numbers belong to inactive results. The source made the active and inactive calls. No stated cut-off is given here; in the data, active means growth inhibition above about 70%; inactive means the rest.

Turning to `C=CCN(CC=C)C1CCOC(OC)C1O` (stereo unspecified), the growth inhibition is -19.4% in assay [1]; -20.5% in assay [2]; -9.35% in assay [3]; -5.05% in assay [4]; -12% in assay [5]; -14.2% in assay [6].

`CC1CN(C2CCCCC2)CO1` (stereo unspecified): the growth inhibition in assay [1] is -0.6%; in assay [2], -30.8%; in assay [3], 0.8%; in assay [4] it was -10.8%; in assay [5], -20.5%; in assay [6], -32.2%.

Turning to `Cc1c2ccccc2c(CNCCSCCCl)c2ccc3ccccc3c12`, the growth inhibition in assay [1] is 97.2% (active); in assay [2] it was 98.5% (active); in assay [3], 98.4% (active); in assay [4], 98.3% (active); in assay [5], 97.5% (active); in assay [6], 98.8% (active).

Consider `O=C(O)CC1OCC=C2CN3CCC45c6ccccc6NC4C1C2CC35` (stereo unspecified), for which the growth inhibition in assay [1] is -30.8% and 9.3%; in assay [2] it was -15.9% and -13.8%; in assay [3], -31.9%; in assay [4] it was 19.6%; in assay [5], -57.6%; in assay [6], -15.2% and 18.8%.

`CC[C@H]1CN2CCc3c([nH]c4ccccc34)[C@@H]2C[C@@H]1/C(=C\OC)C(=O)OC`: the growth inhibition was 8.45% in assay [1]; 3.8% in assay [2]; 18.6% in assay [3]; 9.35% in assay [4]; 21.6% in assay [5]; 0.65% in assay [6].

`CCCCCCCCCl`: the growth inhibition in assay [1] is 14.7%; in assay [2] it was -4.7%; in assay [3] it was 7.75%; in assay [4], 20.1%; in assay [5], 8.4%; in assay [6], -8.5%.

Consider `O=C(CCl)Nc1ccccc1Cl`, for which the growth inhibition was 39% in assay [1]; 9.65% in assay [2]; 25.9% in assay [3]; 18.6% in assay [4]; 55.8% in assay [5]; 45.1% in assay [6].

With `C#CC1(O)CCC(C(C)(C)C)CC1` (stereo unspecified), the growth inhibition is 10.2% and -5.45% and 20.4% in assay [1]; 6.6% and 25.3% and -12.8% in assay [2]; -7.35% and -4.35% and -1.95% in assay [3]; 7.3% and -22.6% and 7.2% in assay [4]; 9.05% and 10.4% and -10.2% in assay [5]; -17.9% and -4.15% and 10.8% in assay [6].

On to `N.N.N.N.O=C([O-])C(=O)O.O=C([O-])C(=O)[O-].[Co+3]`, for which the growth inhibition in assay [1] was -2.9%; in assay [2], 1.5%; in assay [3], -10.6%; in assay [4], 13.6%; in assay [5], 11.9%; in assay [6], -11.6%.

As for `CCN(CCCl)c1cc(CN(C)C)cc(NC(=O)c2cc(C(=O)Nc3cc(CN(C)C)cc(N(CC)CCCl)c3)n(C)n2)c1`, the growth inhibition in assay [1] is 60.2%; in assay [2], -10.3%; in assay [3], 27.9%; in assay [4] it was 20%; in assay [5] it was -3.3%; in assay [6] it was 3.05%.

As for `CNC(=O)C(CC(C)[N+](C)(C)C)(c1ccccc1)c1ccccc1` (stereo unspecified), the growth inhibition in assay [1] was 14.2%; in assay [2] it was 8.4%; in assay [3] it was 14.5%; in assay [4], 17.9%; in assay [5], 4.85%; in assay [6], 11.4%.

With `O=C(O)C(CSC(c1ccccc1)(c1ccccc1)c1ccccc1)N=Cc1cccs1` (stereo unspecified), the growth inhibition in assay [1] is -8%; in assay [2], -1.65%; in assay [3], -1.95%; in assay [4] it was -33.9%; in assay [5] it was 43.3%; in assay [6] it was -18.2%.

With `C1CN(P(N2CCOCC2)N2CCOCC2)CCO1`, the growth inhibition was -17.6% in assay [1]; -70.3% in assay [2]; -9.25% in assay [3]; 18.1% in assay [4]; -10.4% in assay [5]; -28.4% in assay [6].

As for `O=C1NC(=S)NC(=O)C1=Cc1ccc(-c2ccccc2)cc1`, the growth inhibition is 33.1% in assay [1]; -12% in assay [2]; 16.7% in assay [3]; 15.6% in assay [4]; 13.3% in assay [5]; 15.3% in assay [6].

On to `O=C(Nc1cccs1)c1c(O)[nH]c(=S)[nH]c1=O`, for which the growth inhibition in assay [1] was -1.35%; in assay [2] it was 20.9%; in assay [3] it was 25.1%; in assay [4] it was 16.8%; in assay [5], 7.05%; in assay [6], 4.5%.

As for `CN(C)/N=C(\CCN1CCCC1)CC(c1ccccc1)c1c(O)c2ccccc2oc1=O` (stereo unspecified), the growth inhibition in assay [1] is 55%; in assay [2], 35.6%; in assay [3], 63.1%; in assay [4], 48%; in assay [5] it was 49.9%; in assay [6], 50.3%.

Turning to `CCCC1(CCS)C(=O)NC(=O)NC1=O`, the growth inhibition in assay [1] is -12.9%; in assay [2], -33.7%; in assay [3], -13.3%; in assay [4] it was 5.25%; in assay [5], 2.3%; in assay [6], 9.15%.

`C/C=C/COC(=O)CO[N+](=O)[O-]`: the growth inhibition in assay [1] is 2%; in assay [2], -4.25%; in assay [3], -5.3%; in assay [4] it was -12.8%; in assay [5], -0.5%; in assay [6], -0.15%.

Turning to `Cc1c[n+]2ccc3ccccc3c2c2ccccc12`, the growth inhibition is -3.9% in assay [1]; -10.9% in assay [2]; -8.65% in assay [3]; -78.2% in assay [4]; -3.2% in assay [5]; -11.7% in assay [6].

With `CC(C)(C)[SH+]CC[SH+]C(C)(C)C.[C-]#[O+].[C-]#[O+].[C-]#[O+].[C-]#[O+].[Cr]`, the growth inhibition in assay [1] was 13.6%; in assay [2], -19.1%; in assay [3], -7.25%; in assay [4] it was -4.4%; in assay [5] it was 3.65%; in assay [6], 3.35%.

`O=c1[nH]c2ccc([As](=O)(O)O)cc2[nH]1`: the growth inhibition was -8.7% in assay [1]; -1.1% in assay [2]; -0.95% in assay [3]; -5.2% in assay [4]; 13.7% in assay [5]; 8.55% in assay [6].
